Laboratory results: paper PMC5540273 (PLoS ONE, 2017)

System: CDK4-cyclinD1
Settings: concentration: 1 μM,replicates: in singlicate; n = 1
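Also: KINOMEscan kinase panel screen.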

Going from `O=C(Nc1cccc(C(F)(F)F)c1)c1cccc(Oc2ccc3nccn3n2)c1` to `Cn1ccc2ncnc(Oc3ccc(NC(=O)Nc4cccc(C(F)(F)F)c4)c(F)c3)c21`, the “%Inh” value falls from 18% to 16%.

Compared with `O=c1[nH]cc(-c2ccc(O)cc2)c2sc(-c3ccncc3)cc12` [GSK1033723], `C[C@@H]1CNc2c(sc3ccc4nc(-c5ccc(O)cc5)ccc4c23)C(=O)N1` is higher in “%Inh” value: 0% for the first, 30% for the second.

`Cc1nnc(-c2ccc3occ(-c4ccc(S(C)=O)cc4)c3n2)o1` (stereo not drawn) and `CS(=O)c1ccc(-c2coc3ccc(-c4n[nH]c(=O)o4)cc23)cc1` (stereo not drawn) are the same in “%Inh” value: 0% for the first, 0% for the second.

`Cl.Cl.NC[C@H](CC1CCCCC1)NC(=O)c1ccc(-c2ccnc3[nH]ccc23)s1` [GSK1581428] and `CCNCC(Cc1ccccc1)NC(=O)c1cc(Br)c(-c2ccnc3[nH]ccc23)s1.Cl.Cl` (stereo not drawn) [GSK1383280] are the same in “%Inh” value: 0% for the first, 0% for the second.

`COc1cc2nccc(Nc3ccc(Oc4ccccc4)cc3)c2cc1OC.Cl` [GI261656] and `c1ccc(Oc2ccc(Nc3ccnc4ccc(-c5ccccn5)cc34)cc2)cc1` [GW407034] are the same in “%Inh” value: 0% for the first, 0% for the second.

`O=C(NCC1CC1)c1ccc(-c2cc(C(=O)NC3CC3)ccc2F)cc1` [GW810445] and `COC(=O)c1cccc(NC(=O)NC2CCN(c3ccnc(NCc4ccc(F)cc4)n3)CC2)c1` [GSK1379860] are the same in “%Inh” value: 0% for the first, 0% for the second.

Going from `NC(=O)Nc1sc(-c2ccc(F)cc2)cc1C(N)=O` [GW789449] to `Cn1cc(-c2cccc3c(N)c(C(N)=O)nnc23)cn1`, the “%Inh” value falls from 30% to 8%.

`C[C@@H](Oc1cc(-n2cnc3cc(-c4ccncc4)ccc32)sc1C(N)=O)c1ccccc1Cl` [GSK479719] and `C[C@@H](Oc1cc(-n2cnc3ccc(-c4ccncc4)cc32)sc1C(N)=O)c1ccccc1Cl` [GSK483724] are the same in “%Inh” value: 0% for the first, 0% for the second.

First: OCCn1cc(-c2cnc3nnn(Cc4ccc5ncccc5c4)c3n2)cn1
Second: FC(F)(F)c1cc(Br)cc(Nc2nccc(-c3cnn4ncccc34)n2)c1 [GW810578]
The “%Inh” value of the first is lower: 0% for the first, 16% for the second.

`Cn1ccc2ncnc(Oc3ccc(NC(=O)Nc4cncc(C(F)(F)F)c4)c(Cl)c3)c21` and `Cn1ccc2ncnc(Oc3ccc(NC(=O)Nc4ccnc(C(F)(F)F)c4)c(Cl)c3)c21` are the same in “%Inh” value: 0% for the first, 0% for the second.

Compared with `Cc1n[nH]c2cc(Nc3ccnc(Nc4cccc(CN5CCOCC5)c4)n3)ccc12` [GW682569], `Cc1ccc(Nc2ccnc(Nc3ccc4c(c3)CS(=O)(=O)C4)n2)cc1O.Cl` [GW579362] is higher in “%Inh” value: 0% for the first, 88% for the second.

`COc1cc2ncn(-c3cc(OCC4CCCCC4)c(C(N)=O)s3)c2cc1OC` [GSK204559] and `C[C@@H](Oc1cc(-n2cnc3cc(-c4cnn(C)c4)ccc32)sc1C(N)=O)c1ccccc1Cl` [GSK580432] are the same in “%Inh” value: 0% for the first, 0% for the second.

Compared with `CN1CCN(CCNc2nc3cc(Oc4ccc(NC(=O)Nc5cc(C(F)(F)F)ccc5F)cc4)ccc3[nH]2)CC1.Cl.Cl` [GW768504], `COC(=O)Nc1nc2cc(Oc3ccc(NC(=O)Nc4cc(C(F)(F)F)ccc4Cl)cc3)ccc2[nH]1.Cl` [GW697465] is higher in “%Inh” value: 0% for the first, 20% for the second.

Going from `CN(c1cccc(CNc2nc(Nc3ccc4c(c3)CC(=O)N4)ncc2C(F)(F)F)c1)S(C)(=O)=O` to `CN(c1ccccc1CNc1nc(Nc2ccc3c(c2)CC(=O)N3)ncc1C(F)(F)F)S(C)(=O)=O`, the “%Inh” value falls from 22% to 0%.

Compared with `COc1cc(Nc2nccc(N3CCC(NC(=O)c4cccc(C#N)c4)C3)n2)cc(OC)c1OC` (stereo not drawn) [GSK1379751], `CC(=O)Nc1nc2cnc(Nc3cc(NC(=O)c4cccc(CC(C)(C)C#N)c4)ccc3C)nc2s1` is lower in “%Inh” value: 5% for the first, 1% for the second.

Compared with `O=C(Nc1ccc(Oc2ccc3nc(NC(=O)C4CC4)cn3n2)c(F)c1)c1cccn(-c2ccccc2)c1=O`, `Cc1ccc(C(=O)Nc2ccc(Oc3ccc4nc(NC(=O)C5CC5)cn4c3)c(F)c2)c(=O)n1-c1ccccc1` is higher in “%Inh” value: 0% for the first, 21% for the second.

`Cc1ccc2c(-c3ccnc(Nc4ccc(C(F)(F)F)cc4)n3)cnn2n1` [GW819776] and `Cl.Nc1n[nH]c2cc(-c3ccccn3)ccc12` [GSK2189892] are the same in “%Inh” value: 0% for the first, 0% for the second.

Going from `CC(C)S(=O)(=O)N1CCN(Cc2ccc3c(c2)nc(NC(=O)c2ccsc2)n3C[C@H](O)c2ccccc2)CC1` [GW635815] to `O=C1NCCc2[nH]c(-c3ccncc3)cc21`, the “%Inh” value rises from 0% to 21%.
